From the supplement of paper PMC5641865, “A screen for kinase inhibitors identifies antimicrobial imidazopyridine aminofurazans as specific inhibitors of the Listeria monocytogenes PASTA kinase PrkA” (The Journal of Biological Chemistry, 2017) come the findings set out here.

± gives the standard deviation of the averaged measurements.
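Further: End-point A600 read in BHI broth at 37 °C with 2% DMSO, inhibition computed as (1 − OD with compound plus ceftriaxone ÷ OD with ceftriaxone only) × 100.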

The subject of the assay is Listeria monocytogenes 10403S. Description: growth inhibition relative to ceftriaxone-alone control; higher = stronger potentiation of ceftriaxone growth inhibition. Conditions: 10 µM; ceftriaxone 1 ug/ml; 12 h.
For the molecule `Cc1ccc2c(-c3ccnc(Nc4cccc(C(F)(F)F)c4)n3)c(-c3ccccc3)nn2n1`, the growth inhibition was -3.53 ± 4.7%.
Turning to `Nc1nccc(C#Cc2cncnc2Nc2ccc(OCc3cccc(F)c3)c(Cl)c2)n1`, the growth inhibition came to 8.9975 ± 0.0066%.
On to `NS(=O)(=O)c1cccc(N/C=C2\C(=O)Nc3ccccc32)c1`, for which the growth inhibition was -6.18 ± 1%.
As to `Cc1cc(O)cc(C)c1/C=C/c1cncc(C(N)=O)c1`, the growth inhibition is -0.223 ± 2.4%.
`Cc1ccc(Nc2ccnc(Nc3cccc(C(N)=O)c3)n2)cc1O`: the growth inhibition was -4.84 ± 3.2%.
As for `COc1cc2ncn(-c3cc(OCc4ccccc4C(F)(F)F)c(C(C)=O)s3)c2cc1OC`, the growth inhibition came to 11.2 ± 1.6%.
With `C[C@@H](Oc1cc(-n2cnc3ccc(OCC4CCN(C)CC4)cc32)sc1C(N)=O)c1ccccc1Cl`, the growth inhibition is -2.37 ± 3%.
On to `COc1cc(Nc2ncc3c(C)nc(-c4cccc(Oc5ccccc5)c4)n3n2)cc(OC)c1OC`, for which the growth inhibition is -18.3 ± 17%.
Take `NS(=O)(=O)c1ccc(N/N=C2\C(=O)Nc3cccc(CCc4ccncc4)c32)cc1`: the growth inhibition was -4.56 ± 8.2%.
For `CN1CCC(C(=O)Nc2n[nH]c3nnc(-c4ccccc4)cc23)CC1`, the growth inhibition is 17.5 ± 11%.
As for `COC(=O)c1sc(-n2cnc3cc(OC)c(OC)cc32)cc1OCc1ccccc1C(F)(F)F`, the growth inhibition was 0.599 ± 0.69%.
For `Cc1cc2c(F)c(Oc3ncnn4cc(OC[C@@H](C)OC(=O)[C@H](C)N)c(C)c34)ccc2[nH]1`, the growth inhibition was found to be 100.2 ± 0.95%.
As for `CS(=O)(=O)CCNCc1ccc(-c2ccc3ncnc(Nc4ccc(OCc5cccc(C(F)(F)F)c5)cc4)c3c2)o1`, the growth inhibition is -9.85 ± 16%.
For the molecule `NC(=O)c1sc(-n2cnc3cc(C(F)(F)F)ccc32)cc1OCc1ccccc1Br`, the growth inhibition is -7.84 ± 1.8%.
In the case of `CC1(C)CC(n2cnc(-c3ccc(F)cc3)c2-c2ccnc(N)n2)CC(C)(C)N1` it was -11.4 ± 8.9%; in that of `CCN(CC)Cc1ccc(Nc2nccc(-c3cnn4ncccc34)n2)cc1`, -11.5 ± 14%; in that of `O=C(O[C@H]1CN[C@H](C#Cc2cc3ncnc(Nc4ccc(OCc5cccc(F)c5)c(Cl)c4)c3s2)C1)N1CCOCC1`, 14.3 ± 11%.
As to `Cc1ccc(C(=O)NC2CCCCC2)cc1-c1ccc(C(=O)NCC2CC2)cc1`, the growth inhibition is -1.78 ± 6.1%.
In the case of `COc1cc(Nc2ncc(-c3ccccc3)o2)cc(OC)c1OC` it was 1.14 ± 0.11%; in that of `CS(=O)(=O)CCNCc1coc(-c2ccc3ncnc(Nc4ccc(OCc5ccccc5)cc4)c3c2)c1`, 4.98 ± 4.3%.
For `CS(=O)(=O)CCNCc1cc(-c2cc3c(Nc4ccc(OCc5cccc(F)c5)c(Cl)c4)ncnc3s2)cs1`, the growth inhibition is -10.8 ± 13%.
For `Cc1nn(C)c2cc(N(C)c3ccnc(Nc4cccc(S(N)(=O)=O)c4)n3)ccc12` the value was 10.1 ± 1.2%.
With `NS(=O)(=O)c1cccc(-c2cc3ccncc3cc2OCc2ccccc2)c1`, the growth inhibition came to 8.53 ± 3.9%.
Consider `Cc1cccc(-c2n[nH]cc2-c2ccc3ncccc3n2)n1`, for which the growth inhibition was -9.12 ± 7.3%.
For `CS(=O)(=O)CCNCc1ccc(-c2ccc3ncnc(Nc4ccc(OCc5ccccc5)c(Br)c4)c3c2)o1` the value was -2.35 ± 3.3%; for `Cc1c(NC(=O)OC[C@@H]2COCCN2)cn2ncnc(Nc3ccc4c(cnn4Cc4cccc(F)c4)c3)c12`, 44.1 ± 20%.
For `COc1cc2ncn(-c3cc(O[C@@H](C)c4ccccc4Cl)c(C(N)=O)s3)c2cc1OC` the value was -12.3 ± 4.7%; for `CS(=O)(=O)N1CCN(Cc2cc3nc(-c4cccc5[nH]ncc45)nc(N4CCOCC4)c3s2)CC1`, 25.2 ± 21%.
`COc1c(C(N)=O)cc(-c2ccc(Cl)cc2)cc1-c1ccc(S(N)(=O)=O)cc1`: the growth inhibition was found to be 1.37 ± 1.2%.
Take `CS(=O)(=O)CCNCc1nc(-c2ccc3ncnc(Nc4ccc(OCc5cccc(C(F)(F)F)c5)cc4)c3c2)cs1`: the growth inhibition is -8.22 ± 14%.
Regarding `CN(C)C1CCN(C(=O)c2ccc(NC(=O)Nc3ccc(-c4nc(N5CCOCC5)nc(N5CCOCC5)n4)cc3)cc2)CC1`, the growth inhibition was 22.7 ± 7.4%.
For `CCc1cnn2c(NCc3ccc[n+]([O-])c3)cc(N3CCCC[C@H]3CCO)nc12`, the growth inhibition is -2.28 ± 10%.
Regarding `NS(=O)(=O)c1ccc(N/N=C2\C(=O)Nc3ccc(Cl)cc32)cc1`, the growth inhibition is -12.5 ± 11%.
In the case of `Nc1nc(-c2ccc3c(c2)C(=Cc2cc(Br)c(O)c(Br)c2)C(=O)N3)cs1`, the growth inhibition stood at 3.8 ± 2.8%.
Turning to `NS(=O)(=O)c1ccc(N/C=C2\C(=O)Nc3ccc4ncsc4c32)cc1`, the growth inhibition is -2.62 ± 4.2%.
In the case of `CCN1CCN(Cc2ccc(-c3cc4c(N[C@H](C)c5ccccc5)ncnc4[nH]3)cc2)CC1`, the growth inhibition is 22.1 ± 4.2%.
As for `Fc1ccc(-c2ncn(C3CCNCC3)c2-c2ccnc(Oc3ccc4c(c3)OCO4)n2)cc1`, the growth inhibition is -3.86 ± 1.5%.
Consider `NC1(c2ccc(-c3nc4ccn5c(=O)[nH]nc5c4cc3-c3ccccc3)cc2)CCC1`, for which the growth inhibition was 86.41 ± 0.47%.
